The sequences below were run on PPARg homodimer (NR concentration 180 nM) (assay: PBM binding z-score (relative to random genomic background probes); higher = stronger binding; sequences stand for … in GC…GCGATTGACAGCGTAGAATGAAGG).
Outline: (§1)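 Random background probes are the reference for binding z-scores. These scores derive from regression-normalized fluorescence on custom Agilent 4×180K protein-binding microarrays incubated 1 h with ligand-free nuclear receptor dimers. Binding was detected with antibodies against each partner (one per run).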
For TAGCCTAGGTCATGGGCTAGTATACCACGCGAAC, the PBM binding z-score was 1.36. TCAGACAGGTGATGGTAACTCAGGTACGCAGTCG gave a PBM binding z-score of 0.0712. GTACCAAGGAGAATAGGTCGTTGATGAGTAGGCG was tested, and the PBM binding z-score was 0.315. Sequence TATCCTAGGTCATGGGCCAGTATACCACGCGAAC has a PBM binding z-score of 1.22. With CGAACTAGGTCATTGAGAGGACAGTGAATAGTAA the PBM binding z-score was 2.27. TTACCAAGGTGAGCTGAGGTCGTTGATCCAACTC gave a PBM binding z-score of -0.21. TTACCAAGGTTAGCTGAGGTCGTTGATCCAACTC gave a PBM binding z-score of 0.103. For CCTTACGGGTCACAGACAGGTTATAGCATTTGGA, the PBM binding z-score was 2.76. TCGAGTAGGTTAGTCGGGGCAATCAGCCAACATA showed a PBM binding z-score of -0.0632. In the case of GCTTGTAGAACAAGGTTAAGAAAGACTAAGCTAA, the PBM binding z-score is reported as 0.167. TCATAGAGGTAATACAGGTGAAAGTCGGCATCTA showed a PBM binding z-score of 0.49. GCTGCTAAGTCAGGTTGGTCAGCTAACGGGTACG showed a PBM binding z-score of -0.201. CGTCCAAGGTCAGAAGGTCAGTGAAAGCGACGTG was tested, and the PBM binding z-score was 3.82. Sequence TCTATTAGTTGAAGGGCAACCGGCGAGTCCGTTT has a PBM binding z-score of 1.25. ATCTCTAGGTTACCAAGTTCAGTGAATGCCGAAC gave a PBM binding z-score of 1.15. Sequence CGTCCAAGGTCAATGCTAGGTCCGTGAAAGCATT has a PBM binding z-score of 3.68. In the case of CTACCAAGGGGAACAAGGTCGTTGATTACTATTC, the PBM binding z-score is reported as 0.795. In the case of CCTTACGGGCCACTGACAGGTTATAGCATTTGGA, the PBM binding z-score is reported as 0.129. TCAAGTTGGTCAAAGGTCACACACTCGAAATGCG was tested, and the PBM binding z-score was 5.18. TCTATTAGTTGATTGGGGCAACCGAAACAGCGGA was tested, and the PBM binding z-score was 0.142. ATATGTAGGTTACATCCGTGTCATTCAGGCTATG was tested, and the PBM binding z-score was 1.36. Work on GCAGACCGGTGAAACGCAGGTAACTCAGGGTGGC yielded a PBM binding z-score of -1.43. CCAGACAGGTGAAAGGTAACTTAGTCTGGTACGC was tested, and the PBM binding z-score was 0.712. GCTAGCTGGTCAGTAAAAGGTCACACACCGGTCG was tested, and the PBM binding z-score was 5.71. With ATCTCTAGGTAAGACTCAGTTCAGTTAAGAACGC the PBM binding z-score was 1.1. Sequence TCATATAGATAAACAGGTGAAAGTCCGTAAGTTA has a PBM binding z-score of 1.33. TCGAGTATGTTAGTCGGGGCATTCAGCCAACATA showed a PBM binding z-score of -0.491. Work on CGTCCAAGGTCAGCAGGTCAATGAAAGCGACGTG yielded a PBM binding z-score of 2.98. For CTCGAAAGGTCGGTTGAGGTGAGTATCCGGATAA, the PBM binding z-score was 1.02. Work on CCAAGTAGGTTATGGGGCATTCAGGCAACGGTGA yielded a PBM binding z-score of 1.18. With AGAATGAGGATATACGTAGATCAGGGAAGAAAGT the PBM binding z-score was 0.0264. CCTTACGGGTCAAGGGTATAGCACGGGTGGTACG showed a PBM binding z-score of 3.73. For CAAACTAGGTCACCGAGGTCAAAGTCCGTGCGTA, the PBM binding z-score was 5.36. With TGTCAAAGTTCAAAGGTAACCTAAGTATCCACAC the PBM binding z-score was 3. In the case of ACTATTAGTTGACTTAGGGCGACCGATACGACGC, the PBM binding z-score is reported as 0.828. TTACCAAGGTTAAGGTCGTTGATCCCTCTGTAGA gave a PBM binding z-score of 1.05. GCAGACAGGGGAAACGCAGGTAACTCAGGGTGGC gave a PBM binding z-score of -1.42. GCTAGCAGGCCATTTGGGTCACTCTATGACGGGC showed a PBM binding z-score of -0.345. Sequence ATCTCTAGCTAAGACTCAGTTCAGTGAAGAACGC has a PBM binding z-score of 0.595. In the case of ATCTCTAGGTAACAAGTTCAGTCAAAGAGAGGAC, the PBM binding z-score is reported as 1.63.

These sequences were tested on PXR:RXRa (NR concentration 270 nM, RXRa partner concentration 90 nM) in the same assay as above.
Outline: as §1
For TAGCCTAGGTCATGGGCTAGTATACCACGCGAAC, the PBM binding z-score was 1.6. Work on TCAGACAGGTGATGGTAACTCAGGTACGCAGTCG yielded a PBM binding z-score of 0.333. For GTACCAAGGAGAATAGGTCGTTGATGAGTAGGCG, the PBM binding z-score was 0.103. For TATCCTAGGTCATGGGCCAGTATACCACGCGAAC, the PBM binding z-score was 2.25. CGAACTAGGTCATTGAGAGGACAGTGAATAGTAA gave a PBM binding z-score of 2.36. Work on TTACCAAGGTGAGCTGAGGTCGTTGATCCAACTC yielded a PBM binding z-score of 4.78. TTACCAAGGTTAGCTGAGGTCGTTGATCCAACTC was tested, and the PBM binding z-score was 5.71. CCTTACGGGTCACAGACAGGTTATAGCATTTGGA showed a PBM binding z-score of 3.87. With TCGAGTAGGTTAGTCGGGGCAATCAGCCAACATA the PBM binding z-score was 0.138. In the case of GCTTGTAGAACAAGGTTAAGAAAGACTAAGCTAA, the PBM binding z-score is reported as 0.293. TCATAGAGGTAATACAGGTGAAAGTCGGCATCTA showed a PBM binding z-score of 0.522. GCTGCTAAGTCAGGTTGGTCAGCTAACGGGTACG gave a PBM binding z-score of -0.468. Sequence CGTCCAAGGTCAGAAGGTCAGTGAAAGCGACGTG has a PBM binding z-score of 4.48. Sequence TCTATTAGTTGAAGGGCAACCGGCGAGTCCGTTT has a PBM binding z-score of 0.943. ATCTCTAGGTTACCAAGTTCAGTGAATGCCGAAC was tested, and the PBM binding z-score was 3.34. For CGTCCAAGGTCAATGCTAGGTCCGTGAAAGCATT, the PBM binding z-score was 3.8. For CTACCAAGGGGAACAAGGTCGTTGATTACTATTC, the PBM binding z-score was 1.46. CCTTACGGGCCACTGACAGGTTATAGCATTTGGA was tested, and the PBM binding z-score was -0.136. With TCAAGTTGGTCAAAGGTCACACACTCGAAATGCG the PBM binding z-score was 5.91. With TCTATTAGTTGATTGGGGCAACCGAAACAGCGGA the PBM binding z-score was 0.811. Work on ATATGTAGGTTACATCCGTGTCATTCAGGCTATG yielded a PBM binding z-score of 0.878. In the case of GCAGACCGGTGAAACGCAGGTAACTCAGGGTGGC, the PBM binding z-score is reported as -0.781. In the case of CCAGACAGGTGAAAGGTAACTTAGTCTGGTACGC, the PBM binding z-score is reported as 0.936. GCTAGCTGGTCAGTAAAAGGTCACACACCGGTCG gave a PBM binding z-score of 5.04. With ATCTCTAGGTAAGACTCAGTTCAGTTAAGAACGC the PBM binding z-score was 1.11. Work on TCATATAGATAAACAGGTGAAAGTCCGTAAGTTA yielded a PBM binding z-score of 1.07. With TCGAGTATGTTAGTCGGGGCATTCAGCCAACATA the PBM binding z-score was -0.224. CGTCCAAGGTCAGCAGGTCAATGAAAGCGACGTG gave a PBM binding z-score of 4.21. With CTCGAAAGGTCGGTTGAGGTGAGTATCCGGATAA the PBM binding z-score was 2.98. With CCAAGTAGGTTATGGGGCATTCAGGCAACGGTGA the PBM binding z-score was -0.156. In the case of AGAATGAGGATATACGTAGATCAGGGAAGAAAGT, the PBM binding z-score is reported as -0.403. In the case of CCTTACGGGTCAAGGGTATAGCACGGGTGGTACG, the PBM binding z-score is reported as 2.9. Work on CAAACTAGGTCACCGAGGTCAAAGTCCGTGCGTA yielded a PBM binding z-score of 6.93. Sequence TGTCAAAGTTCAAAGGTAACCTAAGTATCCACAC has a PBM binding z-score of 5.7. With ACTATTAGTTGACTTAGGGCGACCGATACGACGC the PBM binding z-score was -0.0513. TTACCAAGGTTAAGGTCGTTGATCCCTCTGTAGA was tested, and the PBM binding z-score was 3.04. GCAGACAGGGGAAACGCAGGTAACTCAGGGTGGC gave a PBM binding z-score of -0.626. Work on GCTAGCAGGCCATTTGGGTCACTCTATGACGGGC yielded a PBM binding z-score of 0.138. ATCTCTAGCTAAGACTCAGTTCAGTGAAGAACGC showed a PBM binding z-score of 0.728. ATCTCTAGGTAACAAGTTCAGTCAAAGAGAGGAC gave a PBM binding z-score of 1.77.

Reference: the supplement of paper PMC6555819
